Screening results: PubChem, National Center for Advancing Translational Sciences (NCATS)
Only some compounds are listed: those with a hit (about 9.3% of all), similar ones and a draw of the others.
HCV inh – qHTS Assay for Inhibitors of Hepatitis C Virus (HCV) | 340,000 compounds, 3.4% hits | Huh7.5.1 HCVcc-Cre infection, luciferase reporter, 44 h | Potency, µM (series often up to 41.8 µM), hits mostly inhibitors
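Cells seeded at 1,000/well and cultured 4 h, then compounds added followed by HCVcc-Cre virus (~0.5 moi). After 44 h further culture, luciferase substrate was added, plates held 15 min at room temperature, and luminescence read for 15 sec.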
HCMV inh – qHTS Assay for inhibitors of the human cytomegalovirus (HCMV); HFF cells, HCMV-luciferase reporter, 72 h; hits give low values; activity change, negative = inhibition, % at 57.5 µM; 410,000 compounds, 4.5% hits; AID 1259415, 2018; in the data active = activity change below about -60%; inconclusive = no clear call, values can overlap the other calls; inactive = above about -39%
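Human foreskin fibroblasts infected with luciferase-reporter HCMV at MOI 1 PFU/cell, compounds at two doses. Luciferase measured 72 h post infection; normalized to buffer-only basal and Salinomycin (10uM) controls.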
Sm TGR inh – qHTS Assay for the Inhibitors of Schistosoma Mansoni Peroxiredoxins. purified TGR, DTNB reduction, TNB absorbance 405 nm. 360,000 compounds, 3% hits. Potency, µM (series often up to 114 µM), actives largely listed as inhibitors; also: nearly all actives have a fitted effect of over 60% in size
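TGR 20 nM + NADPH 100 uM (dispensed conc.), cpd preinc 15 min RT; start with NADPH (500 uM addition) then DTNB (15 mM addition). Kinetic TNB absorbance, 405 nm filter. Four-parameter Hill fit across titration.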
VACV mCherry inh – qHTS for Stage-Specific Inhibitors of Vaccinia Orthopoxvirus: mCherry Reporter Primary qHTS | Vaccinia virus mCherry reporter infection, fluorescence | Potency, µM (doses to about 36.5 µM), most hits filed as inhibitors | 310,000 compounds, 0.63% hits; calls by dose curve; tested in A549 cells; also: nearly all actives have a fitted effect of over 35% in size
Vaccinia Venus – qHTS for Stage-Specific Inhibitors of Vaccinia Orthopoxvirus: Venus Reporter Primary qHTS; AID 720580, 2013; Vaccinia virus Venus reporter expression, fluorescence; 330,000 compounds, 0.46% hits; Potency, µM (titrated, usually from 36.5 µM), usual class: inhibitors; calls by dose curve; tested in A549 cells; also: nearly all actives have a fitted effect of over 30% in size
FMDV inh – High Throughput Screening for Foot and Mouth Disease Virus Antivirals; FMDV antiviral cell-based qHTS; Potency, µM (doses to about 57.9 µM), most hits filed as inhibitors; 410,000 compounds, 1.2% hits; AID 1159524, 2015; calls by dose curve; tested in HEK293T cells; also: read-out not given here; nearly all actives have a fitted effect of over 45% in size
Each line names hits and unclear results; the compound was inactive in the other large screens. Unless noted, calls follow the shape of the dose curve; as a rule, active = well fitted curve in the direction sought with a large enough effect; inconclusive = small, poorly fitted or top-dose-only effect, or another doubt; inactive = no such curve, though single readings can be large; an effect the other way counts as inactive or inconclusive.

CC(=O)c1ccc(OC(=O)/C=C/c2ccccc2)cc1	none (no result: VACV mCherry inh, Vaccinia Venus)
CCOC(=O)C1=C(C)N(C)C(C)=C(C(=O)OCC)C1c1cccnc1	none
COc1ccc(S(=O)(=O)N2CCOCC2)cc1NC(=O)CSc1nnnn1C1CC1	HCMV inh -60.4
Cc1ccc(CCNC(=O)c2cn(C)c3ccc(S(=O)(=O)N4CCCCC4)cc3c2=O)cc1	Sm TGR inh 22µM, VACV mCherry inh inconclusive (no result: HCV inh)
COC(=O)CCCC1=CC2=C(c3ccccc3)C(=O)C(C)(OC(=O)C3CCCC3)C(=O)C2=CN1C1CC1 (stereo not drawn)	HCMV inh -61, Sm TGR inh inconclusive
COc1ccc(-c2nc(CS(=O)CC(=O)NCc3ccc(C)cc3)c(C)o2)cc1OC (stereo not drawn)	Sm TGR inh 40µM (no result: HCMV inh, VACV mCherry inh, Vaccinia Venus)
COc1ccc(N(CC(=O)N2CCCC2)S(C)(=O)=O)cc1	none
CC(=O)C[C@@H]1OC[C@H](C(C)C)N1S(=O)(=O)c1ccc(C)cc1	none (no result: HCV inh, Sm TGR inh)
Cc1cccc(NC(=S)NC(=O)c2ccco2)c1C	Sm TGR inh inconclusive (no result: VACV mCherry inh, Vaccinia Venus)
O=C1C(=O)c2ccccc2-c2ccccc21	HCV inh 2.8µM, HCMV inh -101, Sm TGR inh inconclusive, VACV mCherry inh 2.8µM, Vaccinia Venus 4.5µM, FMDV inh 5.6µM
CC1(C)CC(=O)C(C=NCCN2CCN(C(=O)NC34CC5CC(CC(C5)C3)C4)CC2)=C(O)C1	Sm TGR inh 35µM, VACV mCherry inh inconclusive
NC(=O)C1(N2CCCCC2)CCN(C2CC(=O)N(Cc3cccs3)C2=O)CC1 (stereo not drawn)	Sm TGR inh 50µM
CCn1nc(C)cc1C(=O)Sc1cccc(Cl)c1	HCMV inh inconclusive, Sm TGR inh 6.3µM, FMDV inh inconclusive
CCc1nn2c(=O)c(S(=O)(=O)Nc3ccc(C)c(C)c3)c(C)nc2s1	HCMV inh -88 (no result: HCV inh)
CCOC(=O)c1c(NC(=O)C2=C(C)NC(=S)NC2c2ccc(C)cc2)sc(C)c1C (stereo not drawn)	HCV inh 10µM
CCn1c2ccccc2c2cc(NC(=O)N3CCCCC3)ccc21	Vaccinia Venus inconclusive (no result: HCV inh, Sm TGR inh)
Cc1cc(N2CCCC2)ccc1/C=C1\NC(=S)N(C)C1=O	HCV inh inconclusive, VACV mCherry inh inconclusive
COc1cc(NC(=O)C2Cc3ccccc3N2C(=O)c2ccccc2)cc(OC)c1 (stereo not drawn)	none (no result: HCV inh)
O=S(=O)(c1cccc(-c2csc(-c3cccnc3)n2)c1)N1CCOCC1	HCV inh inconclusive, HCMV inh inconclusive
Cn1c(SCC(=O)Nc2nc3ccccc3s2)ncc(C(=O)Nc2ccc(F)cc2)c1=O	none (no result: HCV inh)
C=CS(=O)(=O)c1c2cc(OC)ccc2nc2ccc(OC)cc12	HCV inh inconclusive, HCMV inh inconclusive, VACV mCherry inh inconclusive, Vaccinia Venus inconclusive, FMDV inh 28.2µM (no result: Sm TGR inh)
Cc1cccc(NS(=O)(=O)c2c(C)nc3scc(C)n3c2=O)c1	HCMV inh -70
O=C(Cc1n[nH]c(=O)c2ccccc12)OCC(=O)c1ccc(OC(F)F)cc1OC(F)F	none
COc1ccc(C(=O)Oc2c(CN3CCOCC3)cc(Cl)c3cccnc23)cc1	HCV inh 13µM, HCMV inh -75, Vaccinia Venus inconclusive (no result: VACV mCherry inh)
CCCCn1c(=O)[nH]c(=O)c2c1nc(-c1ccc(OC)c(Br)c1)n2CC(C)C	HCV inh 10µM, VACV mCherry inh inconclusive, Vaccinia Venus inconclusive
CC(=O)Nc1cccc(NC(=O)CCNC(=O)c2ccc(Cl)cc2)c1	none (no result: VACV mCherry inh, Vaccinia Venus)
COc1ccc(NS(=O)(=O)c2ccc3c(c2)CCN3C(=O)CCC(=O)O)cc1OC	HCMV inh inconclusive
COc1ccc(OC)c(NC(=O)c2c(NCc3ccc(C)o3)sc3c2CCC(C)C3)c1 (stereo not drawn)	Sm TGR inh 40µM (no result: HCV inh)
CC1(C)CC[C@]2(C(=O)O[C@@H]3O[C@H](CO)[C@@H](O)[C@H](O)[C@H]3O)CC[C@]3(C)C(=CCC4[C@@]5(C)CC[C@H](O[C@@H]6O[C@H](C(=O)O)[C@@H](O[C@H]7OC[C@@H](O)[C@@H](O)[C@@H]7O)[C@H](O)[C@H]6O)C(C)(C)C5CC[C@]43C)[C@@H]2C1 (stereo partly drawn)	none (no result: Sm TGR inh)
CN(C)S(=O)(=O)c1ccc(C(=O)Nc2cccc(S(=O)(=O)NC3=NCCC3)c2)cc1	none (no result: VACV mCherry inh, Vaccinia Venus)
COc1ccc(C(=O)N/N=C/c2ccc3cccc(OCc4ccccc4)c3n2)cc1	HCV inh 8.9µM, VACV mCherry inh inconclusive, Vaccinia Venus inconclusive
COc1ccc(C=O)cc1COc1ccc([N+](=O)[O-])c(C)c1	none
